From PubChem
Shown are actives, neighbours in structure and some others; about 2.1% of the full set was active somewhere.
aSyn rescue – rescues yeast growth from alpha-synuclein toxicity. 0.14% of 370,000 active. Potency, µM (doses to about 46.1 µM), actives largely listed as activators. Yeast expressing alpha-synuclein, growth rescue, BacTiter-Glo, 24 h; further: nearly all actives have a fitted effect of over 65% in size
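Galactose-induced alpha-syn yeast (OD600=0.02, raffinose-pregrown) + pinned cpd, 24 hr, 30 deg C; growth by BacTiter-Glo luminescence. Growth restoration scores as activation.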
Abeta rescue – restores growth of yeast expressing A-beta42 peptide; yeast expressing A-beta42, growth rescue, OD600, 48 h; response scale: 0% DMSO, 100% iron-clioquinol control; Potency, µM (series often up to 46.1 µM), hits mostly activators; 0.063% of 410,000 active; AID 1347071; further: nearly all actives have a fitted effect of over 55% in size
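Growth rescue measured by 600 nm absorbance after 48 h yeast culture at 30 C with compound. Values normalized between DMSO and an equimolar ferric chloride plus clioquinol control.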
FUS suppressor – rescues growth of FUS-expressing yeast | AID 1347120 | S. cerevisiae FUS-expressing, growth rescue, OD600, 24 h | Potency, µM (titrated, usually from 76.6 µM), actives largely listed as activators | 0.24% of 390,000 active; further: nearly all actives have a fitted effect of over 55% in size
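Toxicity suppression screen in FUS-yeast. Cells induced with 2% galactose, starting OD 0.005, treated 24hr at 30C with compounds at multiple final concentrations; growth by OD600.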
TDP43 rescue – inhibitors of TDP-43 toxicity in yeast; TDP-43 expressing yeast growth rescue, BacTiter-Glo, 24 h; Potency, µM (top dose mostly 46.1 µM), hits mostly activators; 1.8% of 410,000 active; AID 652104; further: nearly all actives have a fitted effect of over 50% in size
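Luminescence from BacTiter-Glo reports growth of TDP-43-expressing yeast after 24 hr at 30 deg C with compound. Cells were raffinose-pregrown to mid-log, then seeded in galactose medium at OD600=0.02.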
Large screens that a line does not name were inactive. The call rests on the fitted dose curve; in most records, active means well fitted curve in the direction sought with a large enough effect; inconclusive means small, poorly fitted or top-dose-only effect, or another doubt; inactive means no such curve, though single readings can be large; an effect the other way counts as inactive or inconclusive.

COCCN=C1NN=C(c2cc(C)n(CC3CCCO3)c2C)CS1 (centres undefined)	FUS suppressor 35µM
COc1ccc(-c2ccc(C(=O)NC3CCCCC3)c3occc23)c(C)c1	TDP43 rescue 13µM
O=C(NC(=S)NCc1ccccc1)c1cccnc1	none
COc1ccc(NC(=O)COC(=O)c2c(NC(C)=O)sc(C)c2C)cc1	none
CCn1c(SCC(=O)Nc2ccc3c(c2)c2ccccc2n3CC)nnc1-c1ccco1	FUS suppressor 25µM
Cc1c(C(=O)N(C)Cc2ccccc2)sc2nc(-c3ccc(F)cc3)cn12	FUS suppressor inconclusive, TDP43 rescue 22µM (no result: aSyn rescue)
COc1ccccc1CN(Cc1cc2cc(C)ccc2[nH]c1=O)Cc1nnnn1Cc1ccco1	FUS suppressor 16µM
O=C(/C=C/c1ccc(F)cc1)c1ccccc1Br	aSyn rescue inconclusive, TDP43 rescue 15.8µM (no result: FUS suppressor)
CN(C)c1cccc(NC(=O)C2Cc3c(-c4ccc(Cl)cc4)ccnc3O2)c1 (centres undefined)	FUS suppressor inconclusive, TDP43 rescue inconclusive
CCC[C@H]1[C@@H](N(C)Cc2ccccc2)CC[C@@]23CCCN2C(=O)CCC[C@@H]13	none (no result: aSyn rescue, Abeta rescue, TDP43 rescue)
O=S(=O)(c1cccc2nsnc12)N1CCN(c2ccc(F)cc2)CC1	none
O=C1CSc2ccc(C(=O)Nc3cccc(S(=O)(=O)Nc4ccc(Br)cc4)c3)cc2N1	FUS suppressor 7.1µM
Cc1ccc(SCC(=O)N2N=CCC2c2ccccc2)cc1 (centres undefined)	none
Cc1cccc(NCc2ccc([N+](=O)[O-])s2)c1	TDP43 rescue inconclusive
NC(=Nc1nc(-c2ccccn2)cc2ccccc12)c1ccccn1	aSyn rescue inconclusive, Abeta rescue inconclusive, TDP43 rescue 3.2µM (no result: FUS suppressor)
COc1ccc(-n2nc(C(=O)NCC(=O)N3CCCCCC3)c3ccccc3c2=O)cc1	none
CC(C)(C)C1CCc2nc(NC(=O)Cc3ccccc3)sc2C1 (centres undefined)	TDP43 rescue 32µM (no result: aSyn rescue)
C=CCN(C(=O)[C@@H](CCCC)[C@@H](O)c1ccc(C(C)=O)cc1)c1ccccc1	none (no result: aSyn rescue, Abeta rescue, TDP43 rescue)
Cc1c(C(=O)N2CCN(S(=O)(=O)c3ccccc3)CC2)oc2ccccc12	TDP43 rescue 15.8µM
O=C(CSc1ccccc1)Nc1ccc(N2CCN(c3ccccc3)CC2)c(F)c1	none
Cc1oc(-c2ccc3c(c2)OCCO3)cc1C(=O)O	none (no result: FUS suppressor)
CCOC(=O)c1sc(N2C(=O)C(O)=C(C(=O)c3ccco3)C2c2ccco2)nc1C (centres undefined)	FUS suppressor 28µM
Cc1onc(-c2ccccc2)c1C(=O)OCCOc1ccc([N+](=O)[O-])cc1[N+](=O)[O-]	TDP43 rescue 12.6µM
CCN1CCN(Cc2c(O)ccc3oc(C)c(C(=O)Nc4cccc(C(F)(F)F)c4)c23)CC1	none (no result: aSyn rescue)
O=C(Nc1cccc2c1[nH]c(=O)c1ccccc12)C(F)(F)F	none
CCc1nn(C(C)C(=O)N2CCN(c3ccc(OC)cc3)CC2)c(=O)c2cc3occc3n12 (centres undefined)	TDP43 rescue 31.6µM
Cc1cccc(NC(=O)c2ccc(C(=O)c3ccccc3)cc2)n1	TDP43 rescue inconclusive
COCc1cc(C)n(CC(=O)Nc2ccc(NC(C)=O)cc2)c(=O)c1C#N	none (no result: aSyn rescue)
COc1cc(/C=C/C(=O)c2ccc(F)cc2)cc(OC)c1OC	TDP43 rescue 14µM
COc1ccccc1N1CCN(C(=O)c2oc3ccc(Br)cc3c2C)CC1	TDP43 rescue 18µM
CCOc1ccc(C(=O)Nc2cc(-c3nc4ccccc4[nH]3)ccc2Cl)cc1[N+](=O)[O-]	TDP43 rescue 4µM (no result: FUS suppressor)
CCOc1ccccc1NC(=O)c1ccc2ccccc2c1	TDP43 rescue 6.3µM
COc1cc(F)c(C2=CC(=O)C[C@H](c3ccc(F)cc3)C2)cc1F	TDP43 rescue inconclusive
COc1ccc(C#Cc2ccc3c(=O)c4ccccc4n(C)c3c2)cc1	TDP43 rescue inconclusive
Cc1cc(=O)[nH]c2nnc(SCc3ccc(Cl)c(Cl)c3)n12	none (no result: aSyn rescue)
Cc1c(NS(=O)(=O)c2ccccc2)cc(Cl)c(O)c1C	TDP43 rescue 10µM (no result: FUS suppressor)
COc1ccc(CCNCc2c(C(=O)O)c(C)n(Cc3ccccc3C)c2C)c(OC)c1	none (no result: aSyn rescue)
Cc1onc(-c2ccccc2)c1C(=O)OCC(=O)c1ccccc1	none
Cc1c(C(=O)N(C)c2ccccc2)sc2nc(-c3ccc(F)cc3)cn12	TDP43 rescue 35µM (no result: aSyn rescue)
COc1cccc(N2CCN(CC(=O)Nc3nc4c(s3)CC(C)CC4)CC2)c1 (centres undefined)	none
CCOc1cc(C)c(C(C)C)cc1S(=O)(=O)n1ccnc1CC	TDP43 rescue 20µM (no result: aSyn rescue)
Cc1ccc(SCc2ccc(C(=O)Nc3nccs3)o2)cc1	Abeta rescue inconclusive, TDP43 rescue 13µM
COc1cccc(-c2nc(CCl)cs2)c1	TDP43 rescue 11µM
COc1cccc(CNC(=O)CSCc2cnn(-c3ccccc3)c2-n2cccc2)c1OC	TDP43 rescue inconclusive
CN(C(=O)CSc1nc2ncccc2o1)c1ccc(F)cc1	none (no result: aSyn rescue)
C#CCOCCOCCOCCNc1nc(N2CCN(C(=O)CCCCCCCCCCNC(=O)Cn3cc(C[C@@H](C)O)nn3)CC2)nc(N2CCN(C(=O)CCCCCCCCCCNC(=O)[C@H](CCCCN)n3cc(CCCC(=O)O)nn3)CC2)n1	FUS suppressor inconclusive
COc1ccc(C(=S)N2CCN(C)CC2)cc1Br	none
Nc1cc(N2CCCCC2)c(Cl)cc1[N+](=O)[O-]	TDP43 rescue 13µM
COc1ccc(-n2nc(C(=O)NCC(=O)N3CC(C)CC(C)C3)c3ccccc3c2=O)cc1 (centres undefined)	TDP43 rescue 14µM
N#Cc1ccccc1OCC(=O)N1CCN(c2ccccc2F)CC1	TDP43 rescue 22µM (no result: aSyn rescue)
C[C@H](NC(=O)OC(C)(C)C)C(=O)N/N=C/C1=Cc2ccccc2OC1	none
COC(=O)c1sccc1S(=O)(=O)N(CC(=O)Nc1ccccc1C)c1ccc(Cl)cc1	FUS suppressor 32µM (no result: aSyn rescue)
CCCCOC(=O)c1cccc(NC(=O)CCC(=O)O)c1	none
Fc1ccc(N2CCN(c3ncnc4onc(-c5ccc(Cl)cc5)c34)CC2)cc1	TDP43 rescue 18µM (no result: aSyn rescue)
CSCCC(NC(=O)c1ccccc1Br)C(=O)NNC(=O)c1ccco1 (centres undefined)	none
COc1cccc2sc(N3CCN(C(=O)C4COc5ccccc5O4)CC3)nc12 (centres undefined)	TDP43 rescue inconclusive
CCn1c2ccccc2c2cc(/C=C(/C#N)C(N)=S)ccc21	TDP43 rescue 32µM (no result: FUS suppressor)
COC(=O)c1cc(NC(=O)NC2CCCCN(Cc3cccc(Cl)c3)C2=O)cc(C(=O)OC)c1 (centres undefined)	none (no result: aSyn rescue, Abeta rescue, TDP43 rescue)
Cc1ccc(OCC(=O)Nc2c(Cl)ccc3nsnc23)cc1C	TDP43 rescue inconclusive
Cc1ccc(N2CC(C(=O)Nc3nnc(SCc4ccccn4)s3)CC2=O)cc1 (centres undefined)	none
CC1(Cc2ccc3c(c2)OCO3)C(=O)Nc2ccc(-c3cccc(C(F)(F)F)c3)cc21 (centres undefined)	none
Cc1ccc(S(=O)(=O)Cn2nnnc2C(CC(C)C)N2CCN(C3CCCC3)CC2)cc1 (centres undefined)	none
CC1(C)Cc2c(sc3c2c(=O)n(-c2cccc(Cl)c2)c(=O)n3CC(N)=O)CO1	none
CC(C)(C)C(=O)NC(=S)NNC(=O)C(c1ccccc1)c1ccccc1	aSyn rescue 18µM, Abeta rescue inconclusive, TDP43 rescue inconclusive
